# HPGD inh: inhibitors of human 15-hydroxyprostaglandin dehydrogenase (HPGD). AID 894. hit rate 4.3% among 150,000. purified HPGD, NADH fluorescence kinetic, PGE2 substrate. Potency, µM, inactives show top-dose activity change, negative = inhibition, actives largely listed as inhibitors; active means well fitted inhibition curve with a large enough effect, not every such curve was filed as active; inconclusive means small, poorly fitted or top-dose-only effect, or another doubt; inactive means no such curve, though single readings can be large or run the other way; further: potency means the concentration at half of the fitted maximal effect; on the % scale 0 is the no-effect control and ±100 the full control effect
# Target sequence (P15428 whole entry, looked up): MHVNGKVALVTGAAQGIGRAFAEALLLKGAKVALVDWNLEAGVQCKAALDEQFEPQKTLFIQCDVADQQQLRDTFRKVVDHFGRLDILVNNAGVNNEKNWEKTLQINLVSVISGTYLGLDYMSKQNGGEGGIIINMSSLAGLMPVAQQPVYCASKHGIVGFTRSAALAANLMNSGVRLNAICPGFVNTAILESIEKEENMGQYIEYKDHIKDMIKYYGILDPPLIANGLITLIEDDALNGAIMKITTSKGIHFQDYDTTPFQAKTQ
#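 NADH formation kinetics: reaction with 30 uM PGE2 and 1 mM NAD+ (final), 20 nM enzyme, Tris-HCl pH 8 with Tween 20, after 15 min compound preincubation at room temperature. Fluorescence change, last versus first of five reads.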
# IMPase cell inh: cell-permeable inhibitors of inositol monophosphatase (IMPase); P97697; CHO-M1 cells, IP1 accumulation, HTRF TR-FRET ratio; inhibition (IP1 accumulation), % at 46.1 µM; 120,000 tested, under 10 active; active means well fitted curve in the direction sought with a large enough effect in the signal ratio, not every such curve was filed as active; inconclusive means small, poorly fitted or top-dose-only effect, or a change in a side signal; inactive means no such curve, though single readings can be large or run the other way; the % refers to the signal ratio;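 further: cells stimulated with carbachol in lithium chloride buffer; plate controls were DMSO basal wells for no effect and reference inhibitor wells for full effect; higher means more IMPase inhibition seen as more IP1 and lower FRET ratio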
#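 CHO-M1, 2000 cells/well, cultured 16–30 h; cpd up to 46 uM; carbachol (50 uM solution, stimulation buffer w/ 50 mM LiCl, pH 7.4), 30 min 37C; IP-One TR-FRET, 10 min RT; Ex 320/Em 665, 620; Hill-fit AC50.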
# HTT cytoprotect: cytoprotection in Huntington HTT-Q103 PC12 cell model. PC12 HTT-Q103 induced, cytoprotection, ATP luminescence, 40 h. Potency, µM (titrated, usually from 56.4 µM), for inactives: cytoprotection (ATP increase), hits mostly activators. hit rate 0.14% among 230,000; further: potency means the concentration at half of the fitted maximal effect; % of control where 0% means no effect; nearly all actives have a fitted effect of over 45% in size
#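 PC12 cells with ecdysone-inducible HTT exon 1 Q103-GFP, induced with 100 nM tebufenozide and co-treated with library compounds in a dose series (1536-well, 1500 cells/well). Cytoprotection read as ATP content by ATPlite luminescence.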
# HTT aggregate: mutant huntingtin aggregation inhibition. PC12 HttQ103-GFP aggregates, Acumen cytometry, 40 h. Potency, µM (series often up to 46.1 µM), for the others: at the highest dose activity change, negative = inhibition, actives largely listed as inhibitors. hit rate 1.1% among 220,000; further: potency means the concentration at half of the fitted maximal effect; on the % scale 0 is the no-effect control and ±100 the full control effect; nearly all actives have a fitted effect of over 60% in size
#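 Aggregates are detected as GFP objects 1–25 µm with signal 6 STDEV over background in lysates of induced PC12 cells. These carry Huntingtin exon 1 with 103 glutamines fused to GFP under an ecdysone promoter; compounds titrated.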
# ALDH1A1 inh: ALDH1A1 (human) enzyme inhibition; P00352; Purified ALDH1A1, NADH fluorescence, propionaldehyde substrate; Potency, µM (highest dose often 75.3 µM), for the others: at the top dose activity, negative = inhibition, most hits filed as inhibitors; hit rate 7.3% among 220,000; active means well fitted inhibition curve with a large enough effect, not every such curve was filed as active; inconclusive means small, poorly fitted or top-dose-only effect, or another doubt; inactive means no such curve, though single readings can be large or run the other way;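 further: potency means the concentration at half of the fitted maximal effect; plate controls were no enzyme wells and a reference inhibitor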
# Target sequence (P00352 whole entry, looked up): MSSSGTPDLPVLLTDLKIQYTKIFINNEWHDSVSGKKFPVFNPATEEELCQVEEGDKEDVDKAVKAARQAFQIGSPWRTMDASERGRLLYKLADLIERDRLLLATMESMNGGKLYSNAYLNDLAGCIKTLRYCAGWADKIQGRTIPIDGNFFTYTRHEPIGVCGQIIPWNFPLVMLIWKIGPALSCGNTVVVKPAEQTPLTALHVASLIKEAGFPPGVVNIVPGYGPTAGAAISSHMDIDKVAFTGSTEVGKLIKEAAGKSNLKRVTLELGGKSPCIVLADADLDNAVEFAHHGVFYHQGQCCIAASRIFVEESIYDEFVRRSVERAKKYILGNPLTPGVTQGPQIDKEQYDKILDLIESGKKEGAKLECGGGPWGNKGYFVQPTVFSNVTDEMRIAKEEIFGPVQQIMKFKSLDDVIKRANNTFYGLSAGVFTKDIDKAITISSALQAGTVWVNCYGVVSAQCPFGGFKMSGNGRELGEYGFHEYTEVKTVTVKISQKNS
# IMPase Li cell: cell-permeable IMPase inhibitors with lithium potentiation; Potency, µM (series often up to 59.4 µM), inactives show at the top dose activity, negative = IMPase inhibition, hits mostly inhibitors; CHO-M1 cells, IP1 TR-FRET (IP-One), carbachol + lithium; hit rate 0.35% among 210,000; AID 1457;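 further: IP1 builds up when IMPase is blocked and the TR-FRET signal falls; potency means the concentration at half of the fitted maximal effect; plate controls were basal vehicle for no effect and high inhibitor control for full effect; nearly all actives have a fitted effect of over 50% in size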
#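 Concentration–response in CHO-M1 cells, lithium-potentiated; 30 min at 37C. IP1 detected by competitive TR-FRET after 10 min lysis at RT. Hill-fitted AC50.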
# * = called active by the depositor; ? = inconclusive; / = no result given; ! = not confirmed by another sample; [ ] = remark or other dose. The list is not random: actives were taken first. Their share in the collection is about 9.4%. Unless noted, the call rests on the fitted dose curve; in most records, active means well fitted curve in the direction sought with a large enough effect; inconclusive means small, poorly fitted or top-dose-only effect, or another doubt; inactive means no such curve, though single readings can be large; an effect the other way counts as inactive or inconclusive.
SMILES,HPGD inh,IMPase cell inh,HTT cytoprotect,HTT aggregate,ALDH1A1 inh,IMPase Li cell
O=C1C2=CC[C@H]3C(=O)N(Cc4ccccc4)C(=O)[C@@H]3[C@@H]2[C@H](O)[C@@H]2O[C@H]12,/,/,?,/,-1%[13.5 µM],/
CCOc1ccccc1NC(=O)CSc1ccc([N+](=O)[O-])cc1,/,/,-21%,22%,20µM*,13%
CC#CCN1c2ccccc2[C@]23C[C@@H](C(=O)OC)N(S(=O)(=O)c4ccc5c(c4)OCCN5C)C2=NC(C(=O)OC)=C(C(=O)OC)[C@H]13,-1%,/,1%[10 µM],/,-6%[13.5 µM],-8%
O=C(O)CC1(O)C(=O)N(Cc2ccccc2)c2ccccc21 (stereo not drawn),/,/,-11%[10 µM],-18%[9.22 µM],20µM*,1%
O=C1C=C(c2ccccc2)C[C@H](c2cccs2)[C@H]1n1nnc([N+](=O)[O-])n1,-20%,5,-24%[10 µM],?,10µM*,7%
COc1ccccc1N1CCN(C(=O)CSc2ccccc2)CC1,-13%,-5,-4%,6%[1.84 µM],?,14%[38.3 µM]
Cc1cccc(NCc2ccc(O)c3ncccc23)c1,/,/,-1%[10 µM],-2%[9.22 µM],2.8µM*,13%
COc1cc(/C=C(\C#N)C(=O)NC(C)C)cc(Cl)c1O,/,/,-1%,-4%,?,25%
Oc1ccc2ccccc2c1CN1CCN(c2ccccc2F)CC1,-26%,11,-2%,31%,?,11%
COc1ccccc1CN(Cc1cc2c(C)ccc(C)c2[nH]c1=O)Cc1nnnn1Cc1ccco1,-7%,1,-2%[1.9 µM],?,14µM*,33%[38.3 µM]
Cc1nc2oc(C(=O)c3ccccc3)c(N)c2c2c1COC(C)(C)C2,-12%,-2,-9%[10 µM],4%,14µM*,-6%
Cc1ccc(NS(=O)(=O)c2ccc(Cl)c(C(=O)Nc3ccccc3-c3nc4ccccc4[nH]3)c2)cc1C,?,/,-27%[10 µM],11µM*,-96%,0%
CC(C)CCCC(C)C1CCC2C3CC(O)[C@@]4(O)CC(O)CC[C@@]4(C)C3CC[C@@]12C (stereo partly drawn),-19%,/,/,/,7%,7%
CCc1c(C)sc(NC(=O)C2CCCO2)c1C#N (stereo not drawn),28µM*,-7,-9%[10 µM],-29%,16µM*,-3%
CN1CCN(c2ncc3ncc(=O)n(-c4ccccc4)c3n2)CC1,/,/,-57%,/,?,-13%
O=C(N/N=C/c1cn(-c2ccccc2)nc1-c1cc2ccccc2o1)c1c[nH]c2ccccc12,/,/,-48%[10 µM],5%,?,-2%
c1ccc(-c2nc(NCc3ccco3)c3ccccc3n2)nc1,-14%,6,-72%,18µM*,?,6%[38.3 µM]
COc1ccc(C(=O)N/N=C(\C)c2ccc3c(c2)C2C=CCC2C(c2ccccc2)N3)cc1 (stereo not drawn),-23%,-4,5%[10 µM],?,11µM*,13%
COc1ccc(O[C@H]2C=C[C@@H](c3ccccc3)O[C@H]2CO/N=C(/C)CCC(=O)OC[C@@H]2O[C@H](c3ccccc3)C=C[C@@H]2Oc2ccc(OC)cc2)cc1,/,/,3%[10 µM],/,7%[13.5 µM],/
CC[C@H]1NC(=O)c2cc(S(N)(=O)=O)c(Cl)cc2N1,-25%,-4[20.6 µM],-1%[40.3 µM],25%[20.6 µM],-9%[20.9 µM],-5%
Nc1c(OCC(=O)O)ccc2cc(S(=O)(=O)O)ccc12,-15%,/,-12%[10 µM],/,-1%[13.5 µM],14%
COCCN(C(=S)Nc1c(C)cc(C)cc1C)C(C)c1cccnc1 (stereo not drawn),7.9µM*,/,19%[10 µM],27%,?,4%
O=C1CC(N2CCN(C3CC(=O)N(CCc4ccccc4)C3=O)CC2)C(=O)N1CCc1ccccc1 (stereo not drawn),-4%,-10,13%,?,-22%,8%[38.3 µM]
COc1cccc(Oc2ccc(N/C=C/C(=O)C(C)(C)C)cc2)c1,-26%,/,/,7%,10µM*,11%
CCCCCOc1ccc(Cn2c(=O)oc3ccc(C)cc32)cc1OC,/,13,/,/,/,/
SMILES,HPGD inh,IMPase cell inh,HTT cytoprotect,HTT aggregate,ALDH1A1 inh,IMPase Li cell
Cc1cc(C(=O)CSc2nnc(-c3cccs3)n2Cc2ccccc2)c(C)n1C,-4%,13,16%[10 µM],-17%,?,-5%[38.3 µM]
O=C(NCc1ccc(Cl)cc1)c1ccc(Br)o1,35µM*,1,-94%,1%,13µM*!,-3%
C=CCSC1=Nc2sccc2C2=NC(=O)CN12,-9%,-4,29%,-7%,14µM*,-1%[38.3 µM]
COc1cc(-c2nc(-c3ccccc3)c(-c3ccc(Br)cc3)[nH]2)cc(OC)c1O,/,-4,/,/,/,/
Cc1ccc(C(=O)N2CCOCC2)cc1Cl,?,2,8%,-21%,6%,-1%[38.3 µM]
C[C@H](N)C(=O)OC(C)(C)Cc1ccc(Cl)cc1,/,-4,10%[1.9 µM],/,/,/
COc1ccc(CNC(=O)c2c(C)nc3ccccn23)cc1,-16%,-17[1.84 µM],22%[10 µM],25µM*,-1%,3%
Cc1noc(C)c1-c1cc(N(C)C)ncn1,-13%,/,0%,/,7%,-3%
CC1CCCN(C(=O)CSc2nnc(-c3c[nH]c4ccccc34)o2)C1 (stereo not drawn),16µM*,7,-28%,-24%,14µM*,-13%[38.3 µM]
COc1cccc(-c2cncnc2Nc2ccc(F)cc2)c1,/,/,6%,/,-12%,0%
O=C(CSc1ncn(-c2ccccc2)n1)N1CCN(c2ccccc2)CC1,28µM*,5,-2%[0.074 µM],-1%,14µM*,23%[38.3 µM]
CCn1c(CNc2ccc(F)cc2)nnc1SCC(=O)N1CCCc2ccccc21,-18%,-4,11%[10 µM],5%,?,3%[38.3 µM]
Cc1ccc(C(=O)CSc2nnc(COc3cc(C)cc(C)c3)o2)cc1,-10%,6,0%,-6%,?,48%[38.3 µM]
CCc1ccccc1N(CC)C(=O)CCc1nc(-c2ccc(C)cc2)no1,25µM*,9,-47%,10µM*,1%,-10%[38.3 µM]
O=C(C[n+]1ccccc1)N1c2ccccc2Sc2ccccc21,/,/,0%[10 µM],-8%[9.22 µM],3.2µM*,34%
CC(Sc1nncs1)C(=O)Nc1ccc(Cl)cn1 (stereo not drawn),4%,/,-12%[10 µM],2%,3%,6%
COc1ccc(S(=O)(=O)N(CC(=O)NC(C)c2ccccc2)c2ccc(C)cc2)cc1OC (stereo not drawn),/,-5,/,/,/,/
OC[C@H]1O[C@@H](n2cnc3c(Nc4ccccc4)ncnc32)[C@H](O)[C@H]1O,-7%,/,/,/,?,11%
CC1CCN(c2nc(Cl)nc(Nc3ccc([N+](=O)[O-])cc3)n2)CC1,-20%,/,/,-23%,16µM*,19%

# Screens as filed in PubChem BioAssay.
